Test results as given in PubChem BioAssay.
Where “and” joins values, the source holds several entries; their conditions need not be identical. Equal entries are not always repeated. Calls of active or inactive are those of the source.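 Rule for the calls, unless noted: active = thallium flux through the channel raised or lowered by more than 3 SD from vehicle-only wells, actives on both sides; inactive = the rest.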

Tests used:
[1] = liver-stage malaria parasite growth inhibition, primary screen, cell-based, HepG2, luciferase luminescence, HepG2 viability (AID 624349; in the data active = parasite load remaining mostly below about 12%, no sharp cut-off; inactive = mostly above about 10%;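 note: 100% = mean of DMSO negative control wells on the same plate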); conditions: P. berghei liver stage in HepG2, luciferase luminescence, concentration not given here; parasite load remaining: stronger effect = lower value; viability: measured here: HepG2 viability without parasites
[2] = target: 6-phosphogluconate dehydrogenase, decarboxylating (Homo sapiens) (UniProt P52209); experiment: 6PGD enzyme inhibitors, primary screen, biochemical, human, recombinant enzyme, NADPH absorbance (AID 1159550;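 active = at least 20% inhibition of 6-phosphogluconate dehydrogenase activity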); conditions: recombinant 6PGD, NADPH absorbance 341 nm; at 10 µM; stronger effect = higher value
[3] = modulation of C. elegans fzo-1 (AID 1259413; call rule not given here;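 note: fzo-1 mutant C. elegans worms in liquid wells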); conditions: C. elegans fzo-1 modulator screen, mean read-out; stronger effect = higher value
[4] = differential killing of epithelial or mesenchymal cells, primary screen, imaging, PC-3E GFP, TEM4-18 mCherry, co-culture (AID 1345086;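 active = compounds killing one labelled cell type while sparing the other, by normalised counts and ratio limits, not self-fluorescent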;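 for all read-outs here: cells exposed to compound for 72 h before imaging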;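 for red/green cell ratio (normalised): normalised mesenchymal count divided by normalised epithelial count so high means epithelial killing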); conditions: imaging cell counts, at 1 µM; for red/green cell ratio (normalised): actives lie on both sides, counts scaled to control wells, 1 = unselective
[5] = sensitizers of A549 cells to miR-34 induction, primary screen, imaging, A549 dox-inducible miR-34, nuclei and caspase counts (AID 1347080;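 active = compounds whose cell count with miR-34 switched on is under 0.7 times the count with it off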); conditions: A549 miR-34 inducible, Hoechst nuclei count, 48 h
[6] = survival rescue of mitochondrial mutant cells in low glucose, primary screen, MELAS cybrids, Rieske KO mouse fibroblasts, CellTiter-Glo (AID 1508586;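 active = mean z-score across replicates of 1.96 or higher in either the MELAS or the Rieske mutant cell line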;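 note: z relative to plate mean and SD of compound and empty wells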)
[7] = target: NAD(+) hydrolase SARM1 (Homo sapiens) (UniProt Q6SZW1); experiment: SARM1 TIR NADase inhibitors, cell lysate, NAD-Glo luminescence (AID 1508614;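 active = compound whose remaining NAD level is above about 45 nM, limit read from the data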;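 note: higher remaining NAD means stronger inhibition of SARM1 NADase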); conditions: SAM-TIR HEK293T lysate NADase, at 1 µM, stronger effect = higher value
[8] = target: Mitogen-activated protein kinase 7 (Homo sapiens) (UniProt Q13164); experiment: ERK5 transactivation activators in reporter cells, primary screen, cell-based, HTS (AID 1508626;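 active = luciferase signal above three times the same-plate solvent-only control wells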;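 note: luciferase driven by Gal4-ERK5 fusion binding five Gal4 sites before minimal TATA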); conditions: HeLa Gal4-ERK5 transactivation, 18 h, at 5 µM, stronger effect = higher value
[9] = viability rescue of complex I mutant cybrids, primary screen, cell-based, galactose medium, ATP luminescence (AID 1645843;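 active = z-score of at least 1.8 in each of two replicates, scored against plate mean and spread of sample wells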;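 note: positive z means more ATP and so rescue of galactose-driven cybrid death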); conditions: complex I mutant cybrid cells, 72 h, stronger effect = higher value
[10] = Cy5 fluorescence interference with SSB-bound oligo, artefact control for HCV NS3 helicase inhibitor project, biochemical, NIH Clinical Collection, E. coli SSB (AID 743268; call rule not given here)
[11] = system: Hepatitis C virus NS3 helicase; experiment: HCV NS3 helicase inhibitors, primary screen, biochemical, fluorescence polarization, NIH Clinical Collection (AID 743270; call rule not given here); conditions: NS3 helicase binding to Cy5-dT15 DNA, stronger effect = higher value, concentration not given here
[12] = target: Single-stranded DNA-binding protein (Escherichia coli (strain K12)) (UniProt P0AGE0); experiment: E. coli SSB displacement from DNA, counter-screen for HCV NS3 helicase inhibitor project, biochemical, fluorescence polarization, NIH Clinical Collection (AID 743271; in the data active = inhibition above about 28%); conditions: stronger effect = higher value, concentration not given here
[13] = fluorescence interference in NS3h assay format, artefact control for HCV NS3 helicase inhibitor project, biochemical, NIH Clinical Collection (AID 743272; call rule not given here;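 note: HCV NS3 helicase with a Cy5 labelled single stranded DNA probe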); conditions: fluorescence interference counterscreen, stronger effect = lower value
F380Y = experiment: modulators of BK channel variants, profiling panel, selectivity assay, cell-based, U2OS BacMam, thallium flux, beta subunits (AID 1259406); conditions: at 30 µM;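 note: initial slope of Thallos dye fluorescence rise after thallium is added; log ratio against the mean of 0.3% DMSO vehicle wells on the same plate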
F380Y/beta2Delta = experiment: as above; conditions: at 30 µM
[14] = target: Calcium-activated potassium channel subunit alpha-1 (Homo sapiens) + Leucine-rich repeat-containing protein 26 (Homo sapiens) (UniProt Q12791+Q2I0M4); experiment: as above; conditions: F380Y/Slo1WT/gamma1, at 30 µM
R275C = experiment: as above; conditions: at 30 µM
R275C/beta1 = experiment: as above; conditions: at 30 µM
R275C/beta2Delta = experiment: as above; conditions: at 30 µM
[15] = measured here: epithelial PC-3E GFP cell survival
[16] = measured here: mesenchymal TEM4-18 mCherry cell survival
[17] = stronger effect = lower value, cell number ratio, induced over uninduced
[18] = measured here: relative caspase fold change +Dox/-Dox
[19] = measured here: total cells with miR-34 induction, stronger effect = lower value
[20] = measured here: total cells without miR-34 induction
[21] = MELAS cybrid survival, CellTiter-Glo 48 h, stronger effect = higher value
[22] = Rieske KO mouse fibroblast survival, CellTiter-Glo 72 h

Chain of 6-phosphogluconate dehydrogenase, decarboxylating (Homo sapiens) (P52209 whole entry, looked up): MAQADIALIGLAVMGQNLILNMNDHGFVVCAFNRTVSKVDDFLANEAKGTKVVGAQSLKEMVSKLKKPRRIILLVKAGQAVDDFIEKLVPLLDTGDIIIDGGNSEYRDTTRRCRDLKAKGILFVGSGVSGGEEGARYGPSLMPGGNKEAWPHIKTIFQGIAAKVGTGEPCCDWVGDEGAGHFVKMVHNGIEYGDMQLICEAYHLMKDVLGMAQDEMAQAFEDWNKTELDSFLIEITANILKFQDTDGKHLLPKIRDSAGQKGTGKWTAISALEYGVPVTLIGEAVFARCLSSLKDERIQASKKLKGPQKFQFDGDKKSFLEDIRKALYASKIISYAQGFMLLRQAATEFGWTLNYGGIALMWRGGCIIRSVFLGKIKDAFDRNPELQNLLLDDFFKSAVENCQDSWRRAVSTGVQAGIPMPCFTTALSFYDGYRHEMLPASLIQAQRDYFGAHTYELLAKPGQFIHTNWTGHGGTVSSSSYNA
Chain of Mitogen-activated protein kinase 7 (Homo sapiens) (Q13164 whole entry, looked up, the tested form may be a part): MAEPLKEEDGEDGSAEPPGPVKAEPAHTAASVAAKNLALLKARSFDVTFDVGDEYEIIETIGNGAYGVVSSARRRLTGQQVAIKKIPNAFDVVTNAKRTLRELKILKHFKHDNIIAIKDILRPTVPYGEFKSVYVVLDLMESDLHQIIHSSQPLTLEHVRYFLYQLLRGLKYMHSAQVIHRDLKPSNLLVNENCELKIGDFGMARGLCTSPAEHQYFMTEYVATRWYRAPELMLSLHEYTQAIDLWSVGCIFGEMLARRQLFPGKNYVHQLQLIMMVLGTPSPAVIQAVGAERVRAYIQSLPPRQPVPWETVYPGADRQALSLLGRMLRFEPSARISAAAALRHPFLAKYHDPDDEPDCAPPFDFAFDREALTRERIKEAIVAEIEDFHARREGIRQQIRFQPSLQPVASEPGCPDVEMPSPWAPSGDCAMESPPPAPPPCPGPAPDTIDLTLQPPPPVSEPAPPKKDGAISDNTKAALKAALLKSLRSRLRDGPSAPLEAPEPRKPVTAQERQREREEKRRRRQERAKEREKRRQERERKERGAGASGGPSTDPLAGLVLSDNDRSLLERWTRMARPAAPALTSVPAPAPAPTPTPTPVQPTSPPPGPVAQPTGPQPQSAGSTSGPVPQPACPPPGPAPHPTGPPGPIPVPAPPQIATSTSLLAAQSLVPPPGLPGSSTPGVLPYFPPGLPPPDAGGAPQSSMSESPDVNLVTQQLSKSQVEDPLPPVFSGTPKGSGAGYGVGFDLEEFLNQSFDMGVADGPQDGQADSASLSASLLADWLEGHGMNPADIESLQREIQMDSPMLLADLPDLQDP
Chain of NAD(+) hydrolase SARM1 (Homo sapiens) (Q6SZW1 whole entry, looked up, the tested form may be a part): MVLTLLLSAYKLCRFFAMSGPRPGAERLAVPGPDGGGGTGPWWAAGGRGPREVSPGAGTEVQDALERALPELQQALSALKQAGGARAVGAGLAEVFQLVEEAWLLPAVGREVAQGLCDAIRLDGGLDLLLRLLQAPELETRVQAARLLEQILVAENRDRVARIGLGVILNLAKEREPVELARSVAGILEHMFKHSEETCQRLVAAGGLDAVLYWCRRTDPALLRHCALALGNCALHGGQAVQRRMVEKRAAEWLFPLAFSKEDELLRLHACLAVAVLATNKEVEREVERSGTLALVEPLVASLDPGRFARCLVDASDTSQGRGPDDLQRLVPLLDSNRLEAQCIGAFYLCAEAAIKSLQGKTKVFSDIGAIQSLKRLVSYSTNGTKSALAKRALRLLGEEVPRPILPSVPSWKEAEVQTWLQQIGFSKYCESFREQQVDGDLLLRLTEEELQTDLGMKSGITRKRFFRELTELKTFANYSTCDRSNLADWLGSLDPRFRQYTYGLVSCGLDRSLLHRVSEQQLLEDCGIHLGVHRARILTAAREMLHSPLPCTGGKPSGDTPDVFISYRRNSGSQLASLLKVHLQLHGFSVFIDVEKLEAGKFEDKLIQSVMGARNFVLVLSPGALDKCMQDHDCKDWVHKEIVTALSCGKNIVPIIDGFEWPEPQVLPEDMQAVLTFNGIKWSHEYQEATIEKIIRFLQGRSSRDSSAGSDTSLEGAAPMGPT
Chain of Calcium-activated potassium channel subunit alpha-1 (Homo sapiens) + Leucine-rich repeat-containing protein 26 (Homo sapiens) (Q2I0M4 whole entry, looked up, one chain of several): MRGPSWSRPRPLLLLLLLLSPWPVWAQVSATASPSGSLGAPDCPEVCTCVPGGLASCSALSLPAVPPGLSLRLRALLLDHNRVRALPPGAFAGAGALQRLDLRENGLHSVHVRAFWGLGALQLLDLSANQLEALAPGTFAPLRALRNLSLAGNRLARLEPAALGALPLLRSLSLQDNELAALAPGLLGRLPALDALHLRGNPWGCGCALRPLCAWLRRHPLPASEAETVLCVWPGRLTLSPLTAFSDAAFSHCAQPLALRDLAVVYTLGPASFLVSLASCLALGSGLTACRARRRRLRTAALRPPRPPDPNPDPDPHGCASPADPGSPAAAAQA

CCCc1nc(C(C)(C)O)c(C(=O)OCc2oc(=O)oc2C)n1Cc1ccc(-c2ccccc2-c2nn[nH]n2)cc1
-0.0525 and -0.445 and -0.184: z-score [6, 22]
1.08: normalised cell number [4, 16]
1.01: normalised cell number [4, 15]
7940 and 13300 and 11300: cell count [5, 20]
0.262 and 5.26 and 0.77: fold change [5, 18]
7890 and 12500 and 10500: cell count [5, 19]
inactive: parasite load remaining [1] 123% and 56.6% and 38.5% | inhibition [2] -1.37% | mean signal [3] 232 | red/green cell ratio (normalised) [4] 1.07 | fold change [5, 17] 0.993 and 0.942 and 0.929 | z-score [6, 21] -0.0808 and -0.0697 and -0.516 | remaining NAD [7] 10 nM | luciferase signal [8] 116 AU | z-score [9] 0.375
84.8% and 93.3% and 100%: viability [1]

C[C@H](CCC(=O)O)[C@H]1CC[C@H]2[C@@H]3[C@@H](O)C[C@@H]4C[C@H](O)CC[C@]4(C)[C@H]3CC[C@]12C
10300 and 9880: cell count [5, 20]
10300 and 8440: cell count [5, 19]
109% and 101%: viability [1]
inactive: parasite load remaining [1] 52.5% and 128% | fluorescence ratio [10] 0.99 | inhibition [11] -1.36% | inhibition [12] 1.81% | fluorescence ratio [13] 0.97 | inhibition [2] -17.2% | fold change [5, 17] 1 and 0.854 | z-score [6, 21] -0.323 | remaining NAD [7] 10 nM | luciferase signal [8] 36 AU | z-score [9] -0.425 | log fold change Tl+ flux (F380Y) 0.0594 | log fold change Tl+ flux (F380Y/beta2Delta) 0.0428 | log fold change Tl+ flux [14] 0.00339 | log fold change Tl+ flux (R275C) 0.0817
active: log fold change Tl+ flux (R275C/beta1) 0.198 | log fold change Tl+ flux (R275C/beta2Delta) 0.142
-0.919: z-score [6, 22]
1.43 and 1.31: fold change [5, 18]

CC(=O)N=c1sc(S(N)(=O)=O)nn1C
1.12: normalised cell number [4, 16]
-0.175 and -0.724: z-score [6, 22]
0.92: normalised cell number [4, 15]
inactive: fluorescence ratio [10] 1.01 | inhibition [11] -0.45% | inhibition [12] -3.53% | fluorescence ratio [13] 1.03 | inhibition [2] 18.8% | mean signal [3] 273 | red/green cell ratio (normalised) [4] 1.22 | z-score [6, 21] -0.23 and 0.0575 | remaining NAD [7] 10 nM | luciferase signal [8] 80 AU | z-score [9] 0.7 | log fold change Tl+ flux (F380Y) 0.00591 | log fold change Tl+ flux (F380Y/beta2Delta) 0.00714 | log fold change Tl+ flux [14] -0.0355 | log fold change Tl+ flux (R275C) 0.00598 | log fold change Tl+ flux (R275C/beta1) -0.028 | log fold change Tl+ flux (R275C/beta2Delta) -0.0276

Cc1ccc(N(CC2=NCCN2)c2cccc(O)c2)cc1
0.96: normalised cell number [4, 15]
-0.0354 and 0.524 and 0.332: z-score [6, 22]
0.97: normalised cell number [4, 16]
inactive: inhibition [2] -2.41% | mean signal [3] 229 | red/green cell ratio (normalised) [4] 1 | z-score [6, 21] 0.136 and 0.319 and 0.784 | remaining NAD [7] 10 nM | luciferase signal [8] 116 AU | z-score [9] -0.355 and 0.035

CC1(C)SC2C(NC(=O)COc3ccccc3)C(=O)N2C1C(=O)O (configuration not stated)
11000: cell count [5, 19]
11100: cell count [5, 20]
active: fluorescence ratio [10] 0.71
1.37: fold change [5, 18]
94.2%: viability [1]
inactive: parasite load remaining [1] 83.2% | inhibition [11] -3.18% | inhibition [12] -5.05% | fluorescence ratio [13] 1.01 | inhibition [2] 3.81% | mean signal [3] 260 | fold change [5, 17] 0.993 | z-score [9] 1.5 | log fold change Tl+ flux (F380Y) -0.00633 | log fold change Tl+ flux (F380Y/beta2Delta) 0.0322 | log fold change Tl+ flux [14] -0.0109 | log fold change Tl+ flux (R275C) 0.00635 | log fold change Tl+ flux (R275C/beta1) 0.0123 | log fold change Tl+ flux (R275C/beta2Delta) -0.0109

CC[C@H](C)C(=O)O[C@H]1CCC=C2C=C[C@H](C)[C@H](CC[C@@H]3C[C@@H](O)CC(=O)O3)[C@H]21
1.44 and 0.292 and 0.944: fold change [5, 18]
2090 and 1930 and 4610: cell count [5, 19]
inactive: parasite load remaining [1] 95.7% and 85.1% | fluorescence ratio [10] 0.91 | inhibition [11] 0.66% | inhibition [12] 1.97% | fluorescence ratio [13] 0.89 | inhibition [2] -1.06% | mean signal [3] 242 | fold change [5, 17] 0.923 and 1.16 and 1.1 | z-score [6, 21] 0.801 and -1.19 | remaining NAD [7] 10 nM | luciferase signal [8] 24 AU | z-score [9] -0.615 and -0.575 and 0.1
0.000262 and -0.468: z-score [6, 22]
2270 and 1660 and 4180: cell count [5, 20]
67.9% and 134%: viability [1]

Nc1ccn([C@@H]2O[C@H](CO)[C@@H](O)C2O)c(=O)n1 (some centres not stated)
inactive: parasite load remaining [1] 112% and 32.3% | fluorescence ratio [10] 1 | inhibition [11] -5.15% | inhibition [12] -0.87% | fluorescence ratio [13] 0.87 | inhibition [2] -3.33% | mean signal [3] 259 | fold change [5, 17] 1.11 | remaining NAD [7] 10 nM | luciferase signal [8] 88 AU | z-score [9] -1.98 | log fold change Tl+ flux (F380Y) -0.0332 | log fold change Tl+ flux (F380Y/beta2Delta) 0.0269 | log fold change Tl+ flux [14] 0.0371 | log fold change Tl+ flux (R275C) 0.00256 | log fold change Tl+ flux (R275C/beta1) -0.0266 | log fold change Tl+ flux (R275C/beta2Delta) -0.0193
2720: cell count [5, 20]
3020: cell count [5, 19]
1.22: fold change [5, 18]
77.2% and 77%: viability [1]
0.809 and -1.64 (inactive): z-score [6, 21]
2.19 and 0.364: z-score [6, 22]
